Assay results from PubChem BioAssay (EPA / NIEHS).
Where “and” joins values, the source holds several entries; their conditions need not be identical. Equal values may be shown once. A structure can be active in one record and inactive in another. Calls of active or inactive are those of the source. The calls were made as follows: active = hit-call score of the fitted dose curve at least 0.9, where 1 is the maximum; inactive = score below 0.9.

Assay: BSK_SAg_Proliferation: Cell Proliferation Assessment in the BioMAP Diversity Plus: SAg Assay (AID 2283095)
Conditions: primary human HUVEC with PBMC
Procedure: BSK_SAg is a cell-based, multiplexed-readout assay that uses umbilical vein endothelium and peripheral blood mononuclear cells, a human vascular primary cell co-culture, with measurements taken at 24 hours after chemical dosing in a 96-well plate.BSK_SAg_Proliferation is an assay component in the BSK_SAg assay. It measures protein content, a form of viability reporter, as detected with absorbance signals by Sulforhodamine staining technology. Data from the assay component BSK_SAg_Proliferation was analyzed into 1 assay endpoint. This assay endpoint, BSK_SAg_Proliferation, was analyzed with bidirectional fitting relative to DMSO as the negative control and baseline of activity. Using a type of viability reporter, measures of total protein for gain or loss-of-signal activity can be used to understand the viability at the cellular-level. Furthermore, this assay endpoint can be referred to as a secondary readout, because this assay has produced multiple assay endpoints where this one serves a viability function. To generalize the intended target to other relatable targets, this assay endpoint is annotated to the cell cycle intended target family, where the subfamily is proliferation.
The levels of cell surface (or secreted, indicated by the prefix "s") biomarker endpoints were measured by ELISA. Overt cytotoxicity to cells in confluent adherent cultures (all systems other than the BT system) was assessed by measuring total protein levels using sulforhodamine B (SRB) staining in parallel cultures at the time of biomarker measurements, indicated as SRB endpoints. For proliferation assays for adherent cell types, individual cell types are cultured at sub-confluence and relative cell numbers quantified by SRB staining at time points optimized for each system (48 h: 3C and CASM3C systems; 72 h: BT and HDF3CGF systems; 96 h: SAg system). SRB was performed by staining cells with 0.1% SRB after fixation with 10% TCA and reading wells at 560 nm.Viability and proliferation of PBMC (T cells) was quantified by Alamar Blue reduction for the SAg and BT systems. For PBMC viability (referred to as PBMC Cytotoxicity within the assay endpoint names), cells were plated (75,000/well in a 96-well plate) and then chemical samples added for 1 h before addition of activators, SEB and TSST-1 (20 ng/mL final concentration each). Cells were incubated for 90 h. Then, Alamar Blue (20 uL/well) (Invitrogen, Cat DAL1100) was added for 6 h, and the plates were read with a fluorescence microplate reader at 546/580 nm (excitation/emission). For PBMC proliferation, cells were plated and activated as above but incubated for only 16 h prior to addition of Alamar Blue. Plates were read after 6 h.

Structure (SMILES)	outcome	AC50
COC(=O)c1ccccc1CS(=O)(=O)NC(=O)Nc1nc(OC)cc(OC)n1	inactive	
CC[C@H](C)[C@H]1O[C@]2(C=C[C@@H]1C)C[C@@H]1C[C@@H](C/C=C(\C)[C@@H](O[C@H]3C[C@H](OC)[C@@H](O[C@H]4C[C@H](OC)[C@@H](O)[C@H](C)O4)[C@H](C)O3)[C@@H](C)/C=C/C=C3\CO[C@@H]4[C@H](O)C(C)=C[C@@H](C(=O)O1)[C@]34O)O2 (tested in a mixture with another compound)		4.56 µM (active)
O=C1c2ccccc2C(=O)N1SC(Cl)(Cl)Cl		23.4 µM (active)
CNC(=O)Oc1ccccc1OC(C)C	inactive	
CCCN(CCOc1c(Cl)cc(Cl)cc1Cl)C(=O)n1ccnc1		30.4 µM (active)
CCC(C)(C)C(=O)OC1=C(c2ccc(Cl)cc2Cl)C(=O)OC12CCCCC2		12.3 µM (active)
O=S(=O)(O)C(F)(F)C(F)(F)C(F)(F)C(F)(F)C(F)(F)C(F)(F)C(F)(F)C(F)(F)F	inactive	
N#Cc1c(Cl)c(Cl)c(Cl)c(C#N)c1Cl		0.197 µM (active)
Clc1ccccc1-c1nnc(-c2ccccc2Cl)nn1	inactive	
O=C(O)C(F)(F)C(F)(F)C(F)(F)C(F)(F)C(F)(F)C(F)(F)C(F)(F)F	inactive	
COC(=O)c1ccccc1S(=O)(=O)NC(=O)Nc1nc(C)nc(OC)n1	inactive	
CNC(=O)CSP(=S)(OC)OC	inactive	
CCOC1Oc2ccc(OS(C)(=O)=O)cc2C1(C)C (stereo not given)	inactive	
Cc1cc(C)nc(NC(=O)NS(=O)(=O)c2ccccc2C(=O)OC2COC2)n1	inactive	
CCN(CC)C(=O)SCc1ccc(Cl)cc1	inactive	
CC1(C)C(C=C(Cl)Cl)C1C(=O)OC(C#N)c1ccc(F)c(Oc2ccccc2)c1 (stereo not given)		29.9 µM (active)
CCCN(CCC)c1c([N+](=O)[O-])cc(C(F)(F)F)cc1[N+](=O)[O-]		24.4 µM (active)
CCC(C)(NC(=O)c1cc(Cl)c(C)c(Cl)c1)C(=O)CCl (stereo not given)		1.92 µM (active)
COc1cc(OC)nc(NC(=O)NS(=O)(=O)c2cc(NC=O)ccc2C(=O)N(C)C)n1	inactive	
CCS(=O)(=O)c1cccnc1S(=O)(=O)NC(=O)Nc1nc(OC)cc(OC)n1	inactive	

Structure (SMILES)	outcome	AC50
Oc1cc(Cl)ccc1Oc1ccc(Cl)cc1Cl		8.46 µM (active) and 8.15 µM (active) and 6.76 µM (active)
ClC1C(Cl)C(Cl)C(Cl)C(Cl)C1Cl (stereo not given)	inactive	
COP(=O)(OC)OC=C(Cl)Cl		20 µM (active)
N#CN	inactive	
CC(C)N(C(=O)COc1nnc(C(F)(F)F)s1)c1ccc(F)cc1		15.8 µM (active)
COP(=S)(OC)Oc1ccc(SC)c(C)c1	inactive	
O=[N+]([O-])c1c(Cl)c(Cl)c(Cl)c(Cl)c1Cl		31.2 µM (active)
CCc1ccc(C(=O)NN(C(=O)c2cc(C)cc(C)c2)C(C)(C)C)cc1		17.7 µM (active)
Cc1[nH]c(=O)n(C(C)(C)C)c(=O)c1Cl		16 µM (active)
CC(C)(C)C(O)/C(=C\c1ccc(Cl)cc1Cl)n1cncn1 (stereo not given)		29.2 µM (active)
CCC(C)Nc1c([N+](=O)[O-])cc(C(C)(C)C)cc1[N+](=O)[O-] (stereo not given)		29.6 µM (active)
CNC(=O)Oc1cccc(N=CN(C)C)c1		17.9 µM (active)
CC(C)(C)C(O)C(Oc1ccc(Cl)cc1)n1cncn1 (stereo not given)	inactive	15 µM (active)
O=C(O)CCCOc1ccc(Cl)cc1Cl	inactive	
CN1CSC(=S)N(C)C1		5.99 µM (active)
CNC(=O)/C=C(\C)OP(=O)(OC)OC	inactive	
O=C(O)COc1ccc(Cl)cc1Cl	inactive	
CCOCN(C(=O)CCl)c1c(C)cccc1CC		27.1 µM (active)
O=C(Nc1ccccc1)Nc1cnns1	inactive	
